In PubChem BioAssay AID588463 (National Center for Advancing Translational Sciences (NCATS), 2011):
The whole screen tested about 1,200 compounds, of which about 15 (1%) were called active. Roughly 7% stayed inconclusive and do not appear here. Calls follow the shape of the dose curve; as a rule, active = well fitted activation curve with a large enough effect; inconclusive = small, poorly fitted or top-dose-only effect; inactive = flat fitted curve, though single readings scatter. The list comes from a sample in which actives are over-represented; it also holds similar structures and randomly drawn compounds.

What follows are molecules tested against Beta-2 adrenergic receptor (Homo sapiens) (UniProt P07550) (assay: qHTS assay of beta-arrestin-biased ligands of beta2-adrenergic receptor: Hit Validation). Settings: cell-based beta-arrestin recruitment to beta2AR; Potency: activation; series mostly up to 46.1 µM; activation: at the top concentration.
Beta-2 adrenergic receptor (Homo sapiens), sequence (P07550 whole entry, looked up): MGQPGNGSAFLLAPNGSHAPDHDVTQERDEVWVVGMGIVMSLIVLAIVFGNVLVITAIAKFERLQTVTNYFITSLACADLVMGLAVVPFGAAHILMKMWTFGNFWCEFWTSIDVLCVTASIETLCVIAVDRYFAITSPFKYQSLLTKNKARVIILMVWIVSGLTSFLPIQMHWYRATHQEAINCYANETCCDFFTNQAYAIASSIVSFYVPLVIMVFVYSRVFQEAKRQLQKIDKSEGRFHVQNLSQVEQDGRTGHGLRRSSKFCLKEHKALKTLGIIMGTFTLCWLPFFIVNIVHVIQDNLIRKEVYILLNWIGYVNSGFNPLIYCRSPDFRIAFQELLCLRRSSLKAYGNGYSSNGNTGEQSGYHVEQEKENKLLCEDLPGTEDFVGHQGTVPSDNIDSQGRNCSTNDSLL
Text: The concept of biased agonism is an emerging concept of molecular pharmacology which proposes that seven transmembrane receptors (7TMRs) or G protein-coupled receptors (GPCRs), exist in multiple signaling conformations and complexes and that ligands (either agonists or antagonists) can induce signaling biased responses for distinct signal transduction cascades.
Furthermore, accumulating evidence over the last decade has drawn attention to a novel function of beta-arrestins as signal transducers that scaffold various signaling molecules upon activation of 7TMRs. […] This beta-arrestin-biased signaling presumably leads to distinct physiological outcomes from those by G protein activation.
Additionally, the active receptor conformations which […] on this beta-arrestin signaling are likely different from those activating G protein signaling
The goal of this screening project will be to discover and optimize novel beta-arrestin-biased ligands for beta2-AR signaling. A luminescent cell-based assay for beta2-AR-mediated agonism, known as the Tango assay, has been validated in which ligand binding of a recombinant beta2-AR and subsequent recruitment of a recombinant beta-arrestin lead to the release of the transcriptional activator tTA, which upregulates transcription of a tTA-responsive luciferase gene.
NIH Molecular Libraries Probe Production Network [MLPCN]
NIH Chemical Genomics Center [NCGC]
PI: Bryan Roth (UNC) and Bob Lefkowitz (Duke)
NCGC Assay Protocol Summary:
Tango cells were dispensed into white, solid, tissue-culture-treated 1536-well plates at 1500 cells/well in DMEM, containing 1% fetal bovine serum (FBS). Then, 23 nL of compounds or DMSO were delivered to each well using a pin tool. Plates were incubated at 37 degrees C, 5% CO2 for 18 hr. Then 2.5 uL luminescent substrate mix (in-house prepared: 150 mM Tris-Cl, pH 7.6, 3 mM MgCl2, 1% Triton X-100, 5 mM DTT, 0.5 mM CoA, 0.15 mM ATP, 0.44 mM D-luciferin, final concentrations) was added to each well. Plates were then incubated for 15 minutes at room temperature, and subsequently measured on a ViewLux plate reader for luminescent signal using a clear filter with a 10 second exposure and 2x binning. The %Activity was determined from the corrected luminescence values.
Concentration-response curves were fitted to the signals arising from the resulting luminescence. The concentration-effect curves were then classified based on curve quality (r2), response magnitude and degree of measured activity, and compounds were subsequently categorized based on their curve class.
Keywords: biased agonism, beta2-AR, beta-arrestin, GPCR, 7TMR, Tango, luminescence, MLSMR, MLPCN, NIH Roadmap, qHTS, NCGC
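Also: plate controls were DMSO for no effect and maximal isoproterenol or metaproterenol response for full effect.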

activation, inactive:
CNC(=S)N/N=C(\C)c1ccccc1 -1.21%
CCCn1c(Nc2nc3ccccc3n2C)nc2ccccc21 -2.95%
O=C(NCCN1CCOCC1)c1ccccc1Cl 0.534%
O=C(/C=C/c1ccc(Cl)cc1)NC(=S)Nc1ccccc1C(=O)O 0.6%
Cc1noc(/C=C/c2ccco2)c1S(=O)(=O)N1CCC(C(=O)N2CCc3ccccc3C2)CC1 -3.07%
CC(=O)Oc1ccc2cc(-c3ccccc3)c(=O)oc2c1 -2.83%
CCc1ccc(CNc2ccc(O)cc2)cc1 -3.25%
CCNC(=S)N/N=C/c1sccc1C -3.21%
CC1=NN(C(N)=S)C(=O)C1N=Nc1ccc([N+](=O)[O-])cc1 (stereo not given) -2.82%
Cc1cccc(NC(=S)NC2CCCC2)n1 -2.16%
COc1cc(CN2CCCCC2C(=O)Nc2ccc(Oc3ccccc3)nc2)ccc1O (stereo not given) 6.3%
CN1CCN(C(=S)NC(=O)c2ccc(Br)cc2)CC1 -0.998%
CCOc1ccccc1C1C2CCCCC2(O)CCN1C(=O)c1cccs1 (stereo not given) 5.71%
CCCNC(=O)CN(c1ccccc1)S(=O)(=O)c1ccc(OC)c(OC)c1 -3.31%
COc1ccc(N/C=C/C(=O)C(F)(F)F)cc1 -0.916%
COc1ccc2c(c1)c(=O)c(C(=O)c1ccccc1)cn2Cc1ccc(C)cc1 -0.974%
S=C(NCc1ccccn1)Nc1ccc(Cl)c(Cl)c1 -3.46%
COc1ccccc1NC(=S)N/N=C1\CC(C)(C)Oc2ccc(O)cc21 -1.77%
Cc1cccc(NC(=S)NC(=O)c2cccs2)n1 -2.07%
Cc1cc(-c2n[nH]c(=S)n2/N=C/C(Cl)=C/c2ccccc2)n[nH]1 -3.11%
O=C(N/N=C/c1ccc(-c2ccccc2[N+](=O)[O-])o1)[C@H]1C[C@@H]1c1ccccc1 4.62%
CCOC(=O)c1cccc(NC(=O)c2cncc(Br)c2)c1 -2%
Cc1nc2ccc(NC(=O)CS(=O)(=O)c3ccccc3)cc2s1 -1.85%
COc1ccccc1-[n+]1c(C)cc(/C=C2\Sc3ccccc3N2C)cc1C 4.51%
CCCCC(=O)NC(c1cccc([N+](=O)[O-])c1)c1c(OC(C)=O)ccc2ccccc12 (stereo not given) -2.28%
CCCCC(=O)/C=C/n1c(=S)oc2ccccc21 -2.45%
CCC(=O)Nc1cccc(-c2nnc(SCC(=O)c3ccccc3)n2C)c1 -3.27%
CCCNC(=O)c1ccc(N2CCC3(CC2)CC(c2cccc(Br)c2)=NO3)c(NC(=O)c2ccc(Br)cc2)c1 -1.42%
Oc1c(CNc2ccccc2)cc(COCc2ccccc2)c2cccnc12 -5.03%
COc1ccc(NC(=S)NC(=O)c2ccc(Br)o2)cc1 -3.83%
COc1ccc(N(C(=O)CCl)C(C)(C(=O)Nc2c(C)cccc2C)c2ccccn2)cc1 (stereo not given) 0.0836%
O=[N+]([O-])c1ccc(/C=C2\CCC(C3=CCCC3)=C2N2CCOCC2)cc1 -1.92%
COc1ccc(CN2CCCC(C(=O)c3ccc(SC)cc3)C2)cc1Cn1cccn1 (stereo not given) 0.256%
CCOc1ccc(/C=N/NC(=S)NC2CC3CCC2C3)cc1 (stereo not given) -0.951%
S=C(N/N=C/c1ccc(Cl)c(Cl)c1)Nc1ccccc1Cl -4.07%
O=C(N/N=C\C=C\c1ccco1)C1COc2ccccc2O1 (stereo not given) -2.32%
COc1ccc(C2CC(c3ccccc3)=NN2C(=O)COC(=O)c2cccc(N)c2)cc1 (stereo not given) 7.98%
S=c1[nH]c(-c2ccccc2)cn1/N=C/c1cccs1 -3.12%
CCOC(=O)C1=C(C)N(c2ccc(OC)cc2)C(=O)/C1=C\c1ccc(O)c(OCC)c1 6.03%
O=S1(=O)Nc2c(ccc3cccnc23)-c2ccccc21 -3.15%
CCOC(=O)n1c(=O)oc2cc(S(=O)(=O)N3CCCCC3)ccc21 -4.09%
COc1ccc2c(c1)c1ncn(CCN3CCCCC3)c(=O)c1n2C -0.19%
COc1ccc(-c2c(-c3ccccc3)c(C(=O)C(=O)NCCCN(C)C)n3ccc4cc(OC)c(OC)cc4c23)cc1OC -2.83%
N#CC[C@H](Cc1ccccc1)N1CC[C@@H](O)CCC1=O -0.52%
COc1ccccc1-n1c2nc3ccccc3nc2c2c(=O)n(-c3cc(C)cc(C)c3)cnc21 -3.64%
CC(=O)O[C@H]1C2OC(=O)C(C)=C2[C@@H]2OC(=O)[C@]3(CCC4OC41C)OC23 (stereo not given in full) -1.78%
S=c1nc2ccccc2c2nc(-c3ccccc3)[nH]n12 -2.79%
Clc1ccc(OCc2nc(-c3ccccn3)n[nH]2)cc1 -1.51%
COc1cccc(NC(=S)N/N=C2\CC(C)(C)Oc3ccc(O)cc32)c1 -2.24%
Cc1cccc(NNC(=S)Nc2c(C)cccc2C)c1 -0.528%
COc1ccc(/C=N/OC/C(O)=C(\C#N)c2nc3ccccc3[nH]2)cc1OC -2.21%
COc1ccc2ccccc2c1/C=N/NC(=S)NCCN1CCOCC1 -2.79%
C/C=C/C=N/NC(=O)CN(c1ccc(Br)cc1)S(=O)(=O)c1ccccc1 -3.32%
CNC(=S)N/N=C/c1c(C)cccc1Cl -3.5%
CNc1sc(C(=O)c2ccccc2F)c(N)c1-c1nc2ccccc2s1 -1.71%
